Assay results from PubChem BioAssay (NCATS).
Results filed as inconclusive are left out. Calls of active or inactive are those of the source. Unless noted, calls follow the shape of the dose curve; as a rule, active = well fitted curve in either direction with a large enough effect (not every such curve was filed as active); inconclusive = small, poorly fitted or top-dose-only effect, or another doubt; inactive = flat fitted curve, though single readings scatter.

Assays:
[1] = molecular target: Lysosomal acid glucosylceramidase (Homo sapiens) (UniProt P04062); assay: Glucocerebrosidase-p2 (AID 348; in the data active = potency below about 10 µM; also: potency is read from the fitted curve at half-maximal effect); conditions: purified GBA, blue fluorogenic substrate, 40 min
Lysosomal acid glucosylceramidase (Homo sapiens), sequence (P04062 whole entry, looked up): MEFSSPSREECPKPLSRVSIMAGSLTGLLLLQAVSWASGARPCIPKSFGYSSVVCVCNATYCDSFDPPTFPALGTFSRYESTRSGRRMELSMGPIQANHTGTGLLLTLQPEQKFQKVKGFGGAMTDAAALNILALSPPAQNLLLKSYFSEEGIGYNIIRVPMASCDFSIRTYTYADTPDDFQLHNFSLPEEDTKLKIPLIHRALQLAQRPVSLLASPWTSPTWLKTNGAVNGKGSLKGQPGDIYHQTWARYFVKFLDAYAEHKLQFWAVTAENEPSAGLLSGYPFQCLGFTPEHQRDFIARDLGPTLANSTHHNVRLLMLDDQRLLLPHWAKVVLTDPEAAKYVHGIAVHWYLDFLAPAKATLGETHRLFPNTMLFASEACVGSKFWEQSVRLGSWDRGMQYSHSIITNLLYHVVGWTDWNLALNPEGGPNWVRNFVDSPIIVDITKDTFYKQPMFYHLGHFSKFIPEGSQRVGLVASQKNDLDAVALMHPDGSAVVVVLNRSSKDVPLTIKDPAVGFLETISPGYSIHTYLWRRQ
Summary of the method: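 Compounds titrated from 0.6 nM upwards against 0.2 nM enzyme in pH 5.9 citric acid/KH2PO4, taurocholate, tween-20; blue fluorogenic substrate 80 uM, 40 min room temperature, stopped and read Ex 365/Em 440 for AC50.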

[2] = AP1 Signaling Pathway (AID 357); conditions: ME-180 AP-1-bla reporter, EGF-induced, beta-lactamase ratio, 5 h; at 7.69 µM (top of the series) unless noted; also: % is scaled to controls: 0 for no effect and ±100 for the full control effect
Summary of the method: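 ME-180 cells with beta-lactamase reporter under AP-1 response element, stimulated with EC50 EGF; compounds tested in titration series, 5 h at 37 °C. CCF4 substrate added 2.5 h at room temperature; 460/530 nm emission ratio gave %activity and AC50.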

[3] = molecular target: Cytochrome P450 1A2 (Homo sapiens) (UniProt P05177); assay: p450-cyp1a2 (AID 410; calls by dose curve; also: potency is read from the fitted curve at half-maximal effect;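 as to activity change, negative = inhibition: -100% = full effect of reference inhibitor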); conditions: recombinant CYP1A2, luciferin-ME demethylation, luminescence; series mostly up to 57 µM
Cytochrome P450 1A2 (Homo sapiens), sequence (P05177 whole entry, looked up): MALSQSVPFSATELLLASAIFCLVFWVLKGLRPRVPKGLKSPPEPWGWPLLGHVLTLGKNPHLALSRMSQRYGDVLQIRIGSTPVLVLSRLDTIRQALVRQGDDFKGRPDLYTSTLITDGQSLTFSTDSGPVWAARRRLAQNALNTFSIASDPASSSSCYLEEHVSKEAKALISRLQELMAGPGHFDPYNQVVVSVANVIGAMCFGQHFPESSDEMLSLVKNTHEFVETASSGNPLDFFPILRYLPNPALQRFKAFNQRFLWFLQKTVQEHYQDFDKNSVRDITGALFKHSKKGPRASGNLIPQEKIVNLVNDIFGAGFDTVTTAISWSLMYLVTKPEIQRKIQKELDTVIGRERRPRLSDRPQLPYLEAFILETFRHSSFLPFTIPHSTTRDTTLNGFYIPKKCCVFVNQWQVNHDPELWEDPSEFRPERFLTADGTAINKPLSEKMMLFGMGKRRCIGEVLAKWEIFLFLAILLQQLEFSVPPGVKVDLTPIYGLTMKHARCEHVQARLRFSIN
Summary of the method: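 Human CYP1A2 (20nM) demethylated Luciferin-ME at its Km (100uM) in 100mM KPO4. After 10 min compound preincubation, NADPH regeneration ran the reaction 60 min at room temperature. Luciferin was read by luminescence, normalized to 57 uM furafylline.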

[4] = NFAT Signaling Pathway (AID 444); conditions: Jurkat NFAT-bla M1, carbachol, beta-lactamase ratio, 5 h; at 7.69 µM (top of the series) unless noted;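 also: carbachol stimulus at about its EC50 of 1 µM final; % is scaled to controls: 0 for no effect and ±100 for the full control effect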
Summary of the method: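 Jurkat cells carrying an NFAT-driven β-lactamase reporter and co-transfected muscarinic M1 receptor were treated with compound plus carbachol (1 uM final, an EC50 level) for 5 h at 37 °C. CCF4 loading followed for 1 h at RT; 460/530 nm ratio gave %activity.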

[5] = Stat Signaling Pathway (AID 446); conditions: ME-180 (cervical carcinoma) SIE beta-lactamase reporter, IL-6 stimulated, 5 h; at 7.69 µM (top of the series) unless noted;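 also: ME-180 cervical cancer cells given 40 pM IL-6 alongside compound; SIE-controlled beta-lactamase reporter measured as 460/530 nm FRET emission ratio; % is scaled to controls: 0 for no effect and ±100 for the full control effect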
Summary of the method: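 IL-6/STAT signaling read in ME-180 cells via an SIE beta-lactamase reporter. Stimulus was 40 pM IL-6 (its AC50) for 5 hrs, so both activation and inhibition register.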

[6] = molecular target: Glucocorticoid receptor (Homo sapiens) (UniProt P04150); assay: GR-GFP Redistribution (AID 450;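 active = compounds whose dose series gives a full or clear partial fitted curve of increased nuclear translocation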; also: potency is read from the fitted curve at half-maximal effect); conditions: U2OS GR-GFP nuclear translocation, laser cytometry, 2 h
Glucocorticoid receptor (Homo sapiens), sequence (P04150 whole entry, looked up, the tested form may be a part): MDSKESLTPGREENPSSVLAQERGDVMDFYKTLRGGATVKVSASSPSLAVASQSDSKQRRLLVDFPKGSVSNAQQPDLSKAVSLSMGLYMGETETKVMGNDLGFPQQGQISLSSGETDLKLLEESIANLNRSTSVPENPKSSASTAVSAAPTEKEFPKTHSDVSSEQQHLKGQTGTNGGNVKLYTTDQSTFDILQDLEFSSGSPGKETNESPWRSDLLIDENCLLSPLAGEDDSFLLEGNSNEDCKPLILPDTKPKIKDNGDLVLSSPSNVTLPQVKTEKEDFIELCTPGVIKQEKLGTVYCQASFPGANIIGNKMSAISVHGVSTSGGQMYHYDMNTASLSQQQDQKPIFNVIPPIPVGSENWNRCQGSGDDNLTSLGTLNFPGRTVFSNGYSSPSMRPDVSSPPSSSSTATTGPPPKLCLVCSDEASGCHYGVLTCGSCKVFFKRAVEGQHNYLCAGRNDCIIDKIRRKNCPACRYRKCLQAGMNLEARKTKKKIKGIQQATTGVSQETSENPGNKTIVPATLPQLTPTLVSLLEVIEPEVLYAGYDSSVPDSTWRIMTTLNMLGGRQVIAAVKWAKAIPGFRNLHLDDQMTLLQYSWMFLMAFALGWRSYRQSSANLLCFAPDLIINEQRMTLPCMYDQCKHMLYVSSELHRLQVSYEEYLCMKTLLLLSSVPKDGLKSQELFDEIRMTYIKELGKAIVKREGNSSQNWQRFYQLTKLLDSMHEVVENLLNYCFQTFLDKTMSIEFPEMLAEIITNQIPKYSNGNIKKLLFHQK

[7] = molecular target: Glucocorticoid receptor (Homo sapiens) (UniProt P04150); assay: GR-EFC Redistribution (AID 451; calls by dose curve; also: potency is read from the fitted curve at half-maximal effect); conditions: CHO-K1 GR-EFC translocation, beta-gal luminescence, 2 h
Summary of the method: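 CHO-K1 cells stably expressing nuclear-localized β-gal enzyme acceptor and GR fused C-terminally to the enzyme donor fragment; ligand-driven nuclear translocation restores β-gal by complementation. Compounds titrated up to 46 uM final, 2 h at 37 °C; luminescence read.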

[8] = molecular target: Mitogen-activated protein kinase 10 (Mus musculus) (UniProt Q61831); assay: JNK3 AlphaScreen Assay (AID 530); conditions: JNK3 lysate, c-Jun phosphorylation; series mostly up to 57.1 µM;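 also: kinase came from lysate of stimulated human HepG2 cells; signal reports phosphorylation of biotinylated GST-cJun 1-79 at Ser73 with 10 µM ATP; % is scaled to controls: 0 for no effect and ±100 for the full control effect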
Summary of the method: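 JNK3 came from HepG2 lysates pre-activated with IL-1beta and TNF-alpha and phosphorylated biotinylated GST-cJun (1-79) at 10 uM ATP, pH 7.6, room temperature. Compounds were titrated. AlphaScreen signal used anti-phospho-cJun (Ser73) antibody.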

[9] = molecular target: Cytochrome P450 3A4 (Homo sapiens) (UniProt P08684); assay: qHTS Assay for Inhibitors and Substrates of Cytochrome P450 3A4 (AID 884; active = well fitted curve in the direction sought with a large enough effect; an effect the other way counts as inactive or inconclusive; also: potency is read from the fitted curve at half-maximal effect; nearly all actives have a fitted effect of over 50% in size); conditions: recombinant CYP3A4, Luciferin-PPXE luminescence; series mostly up to 57.1 µM
Cytochrome P450 3A4 (Homo sapiens), sequence (P08684 whole entry, looked up): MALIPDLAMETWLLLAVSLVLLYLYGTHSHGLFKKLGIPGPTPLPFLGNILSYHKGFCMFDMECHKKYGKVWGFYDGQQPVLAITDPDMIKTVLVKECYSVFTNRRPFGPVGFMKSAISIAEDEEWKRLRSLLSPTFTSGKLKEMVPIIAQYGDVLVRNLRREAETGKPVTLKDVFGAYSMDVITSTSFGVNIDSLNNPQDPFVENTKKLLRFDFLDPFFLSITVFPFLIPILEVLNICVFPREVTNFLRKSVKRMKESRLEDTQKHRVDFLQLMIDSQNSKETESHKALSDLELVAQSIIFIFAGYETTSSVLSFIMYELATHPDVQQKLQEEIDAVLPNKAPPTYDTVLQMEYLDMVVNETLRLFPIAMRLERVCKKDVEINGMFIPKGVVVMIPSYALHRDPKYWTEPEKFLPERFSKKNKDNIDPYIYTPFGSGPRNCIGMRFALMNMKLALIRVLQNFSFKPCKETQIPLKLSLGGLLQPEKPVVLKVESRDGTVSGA
Summary of the method: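 20 nM human CYP3A4 with 25 uM Luciferin-PPXE (at KM) in 200 mM KPO4, preincubated 10 min with compound; NADPH regeneration started a 60 min RT reaction. Luciferin detected by luminescence, normalized to 57 uM ketoconazole as full inhibition.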

[10] = molecular target: Cytochrome P450 3A4 (Homo sapiens) (UniProt P08684); assay: qHTS Assay for Activators of Cytochrome P450 3A4 (AID 885; active = well fitted curve in the direction sought with a large enough effect; an effect the other way counts as inactive or inconclusive; also: nearly all actives have a fitted effect of over 65% in size); conditions: recombinant CYP3A4, Luciferin-PPXE luminescence, 60 min; series mostly up to 57.1 µM
Summary of the method: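 Quantitative HTS format: compounds preincubated with 20nM human CYP3A4 and Luciferin-PPXE substrate at KM, reaction started by NADPH regeneration, stopped after 60 min, luciferase luminescence read 20 min later.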

[11] = molecular target: Cytochrome P450 2C19 (Homo sapiens) (UniProt P33261); assay: qHTS Assay for Inhibitors and Substrates of Cytochrome P450 2C19 (AID 899; active = well fitted curve in the direction sought with a large enough effect; an effect the other way counts as inactive or inconclusive; also: nearly all actives have a fitted effect of over 60% in size; also: potency is read from the fitted curve at half-maximal effect); conditions: recombinant CYP2C19, luciferin-H EGE luminescence; series mostly up to 57.1 µM
Cytochrome P450 2C19 (Homo sapiens), sequence (P33261 whole entry, looked up): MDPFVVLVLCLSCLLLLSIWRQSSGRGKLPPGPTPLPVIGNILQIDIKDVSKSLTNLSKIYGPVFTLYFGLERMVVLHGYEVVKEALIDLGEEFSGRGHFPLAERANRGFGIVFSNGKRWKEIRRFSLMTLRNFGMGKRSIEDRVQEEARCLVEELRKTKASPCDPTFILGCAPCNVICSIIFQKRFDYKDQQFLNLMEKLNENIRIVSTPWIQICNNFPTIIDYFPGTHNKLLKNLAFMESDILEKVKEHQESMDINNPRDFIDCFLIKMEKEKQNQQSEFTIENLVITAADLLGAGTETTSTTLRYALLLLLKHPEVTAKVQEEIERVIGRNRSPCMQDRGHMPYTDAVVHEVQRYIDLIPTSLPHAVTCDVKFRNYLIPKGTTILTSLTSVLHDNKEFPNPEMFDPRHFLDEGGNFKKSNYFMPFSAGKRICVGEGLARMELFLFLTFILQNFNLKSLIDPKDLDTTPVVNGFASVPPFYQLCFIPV
Summary of the method: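 In 50mM KPO4, the reaction held 5nM enzyme and KM-level (10uM) Luciferin-H EGE; it ran 60 min at 37C after NADPH regeneration and a 10 min compound preincubation. Luminescence values were scaled to 57uM ketoconazole as complete inhibition.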

[12] = Confirmation and Secondary Assay for Modulators of Hemoglobin Beta Chain Splicing at IVS2 654 locus (AID 910; active = well fitted curve in the direction sought with a large enough effect; an effect the other way counts as inactive or inconclusive;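 also: per-well total GFP intensity by laser scanning cytometry after 2-day treatment; % of control where 0% means no effect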); conditions: HeLa EGFP-654 splicing reporter, GFP fluorescence, 48 h; series mostly up to 38.3 µM
Summary of the method: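 HeLa cells stably carrying EGFP interrupted by mutant beta-globin IVS2-654 intron (CMV-driven) were treated with compound for 2 days at 37C; corrected splicing was scored as total peak GFP intensity per well (488 nm excitation, 500-520 nm emission).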

[13] = Confirmation and Secondary Assay for Modulators of Hemoglobin Beta Chain Splicing at IVS2 705 locus (AID 930; active = well fitted curve in the direction sought with a large enough effect; an effect the other way counts as inactive or inconclusive;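 also: HeLa cells stably expressing the EGFP-705 splicing reporter; GFP fluorescence per well restored by corrected splicing of the IVS2-705 intron in EGFP; % of control where 0% means no effect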); conditions: HeLa EGFP-705 splicing reporter, GFP fluorescence, 48 h; series mostly up to 38.3 µM
Summary of the method: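 Per-well GFP, captured at 1 x 8 µm resolution with 488 nm excitation, served as the read-out for HeLa EGFP-705 cells incubated 2 days with test compound versus DMSO.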

[14] = qHTS Assay for Lipid Storage Modulators (AID 1519; calls by dose curve); conditions: Drosophila S3 cells, BODIPY lipid droplet/cell ratio, laser cytometry, cells loaded with oleic acid; for activity change, negative = inhibition: at 57.5 µM (top of the series)
Summary of the method: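 Cells seeded at 5,000 per well were treated with compounds over a concentration series and loaded with oleic acid (400 uM, as added). Lipid droplet fluorescence (488 nm excitation, 500-530 nm channel) was read by laser-scanning cytometry and normalized to 20 uM Triacsin C.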

[15] = molecular target: 3',5'-cyclic-AMP phosphodiesterase 4B (Homo sapiens) (UniProt Q07343); assay: qHTS Assay for Inhibitors of PDE-IV (AID 607; active = well fitted activation curve with a large enough effect in the main read-out, with a control signal flat, not every such curve was filed as active; also: % of control where 0% means no effect); conditions: HEK293 ACTOne CNG channel cells, membrane potential fluorescence; series mostly up to 22.9 µM
3',5'-cyclic-AMP phosphodiesterase 4B (Homo sapiens), sequence (Q07343 whole entry, looked up): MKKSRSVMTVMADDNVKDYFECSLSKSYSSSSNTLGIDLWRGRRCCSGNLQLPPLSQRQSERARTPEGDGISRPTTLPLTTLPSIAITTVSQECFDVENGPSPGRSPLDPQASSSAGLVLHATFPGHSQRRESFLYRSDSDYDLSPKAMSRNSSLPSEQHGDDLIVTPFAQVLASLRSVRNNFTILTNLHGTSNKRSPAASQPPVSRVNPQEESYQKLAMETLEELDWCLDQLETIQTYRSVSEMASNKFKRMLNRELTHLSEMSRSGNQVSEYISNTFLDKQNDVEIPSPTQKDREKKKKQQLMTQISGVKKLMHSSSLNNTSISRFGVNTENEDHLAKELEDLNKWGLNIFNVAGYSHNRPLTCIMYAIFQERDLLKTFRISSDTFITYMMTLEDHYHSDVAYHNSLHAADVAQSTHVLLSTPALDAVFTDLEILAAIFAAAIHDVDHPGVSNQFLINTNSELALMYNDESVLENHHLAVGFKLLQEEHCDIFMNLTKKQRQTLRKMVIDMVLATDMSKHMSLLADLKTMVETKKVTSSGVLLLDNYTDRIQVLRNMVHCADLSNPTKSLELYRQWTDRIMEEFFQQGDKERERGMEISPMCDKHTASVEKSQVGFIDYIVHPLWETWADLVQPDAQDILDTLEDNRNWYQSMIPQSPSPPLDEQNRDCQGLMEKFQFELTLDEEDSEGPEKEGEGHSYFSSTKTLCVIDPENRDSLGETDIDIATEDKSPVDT
Summary of the method: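 Live HEK293 cells with a modified cyclic nucleotide-gated (CNG) channel report intracellular cAMP via membrane-potential dye fluorescence (ex 535/em 590 nm). Endogenous PDE-IV was targeted. Compounds were tested at up to 22.9 uM final; RO 20-1724 100 uM served as control.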

[16] = molecular target: Ubiquitin carboxyl-terminal hydrolase 1 (Homo sapiens) (UniProt O94782); assay: Inhibitors of USP1/UAF1: Pilot qHTS (AID 504865; active = well fitted curve in the direction sought with a large enough effect; an effect the other way counts as inactive or inconclusive;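 also: rhodamine fluorescence freed from ubiquitin-rhodamine substrate followed over time; top concentration of the series differs between compounds; % is scaled to controls: 0 for no effect and ±100 for the full control effect; nearly all actives have a fitted effect of over 35% in size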); conditions: purified USP1/UAF1, Ub-rhodamine cleavage fluorescence; series mostly up to 54.9 µM
Ubiquitin carboxyl-terminal hydrolase 1 (Homo sapiens), sequence (O94782 whole entry, looked up): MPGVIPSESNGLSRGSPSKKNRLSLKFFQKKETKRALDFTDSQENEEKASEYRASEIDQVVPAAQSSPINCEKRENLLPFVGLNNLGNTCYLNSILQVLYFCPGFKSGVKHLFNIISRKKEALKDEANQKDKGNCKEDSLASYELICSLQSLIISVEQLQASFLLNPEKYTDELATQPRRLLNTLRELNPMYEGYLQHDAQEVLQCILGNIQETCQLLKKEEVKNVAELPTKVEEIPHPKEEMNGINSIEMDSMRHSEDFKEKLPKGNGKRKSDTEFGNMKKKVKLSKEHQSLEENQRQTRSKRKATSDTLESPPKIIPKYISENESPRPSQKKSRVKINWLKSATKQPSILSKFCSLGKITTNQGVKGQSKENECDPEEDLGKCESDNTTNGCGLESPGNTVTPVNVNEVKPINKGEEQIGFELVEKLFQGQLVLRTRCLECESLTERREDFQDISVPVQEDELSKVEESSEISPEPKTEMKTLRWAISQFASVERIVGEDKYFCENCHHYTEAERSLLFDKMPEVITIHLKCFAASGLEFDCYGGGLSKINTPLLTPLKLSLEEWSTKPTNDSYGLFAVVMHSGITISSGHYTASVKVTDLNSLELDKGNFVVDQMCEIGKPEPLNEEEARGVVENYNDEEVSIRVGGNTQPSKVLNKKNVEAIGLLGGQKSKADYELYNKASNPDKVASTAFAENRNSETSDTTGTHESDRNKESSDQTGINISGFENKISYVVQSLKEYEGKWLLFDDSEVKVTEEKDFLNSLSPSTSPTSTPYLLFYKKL
Summary of the method: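 USP1/UAF1 complex (1nM) preincubated with compound 15 min at room temperature, then Ub-Rho substrate (150nM final) added. Fluorescence read kinetically at 480/540 nm, 6 reads every 60 seconds. Buffer: 50mM HEPES pH 7.8, 0.5mM EDTA, 0.1 mg/ml BSA, 1mM TCEP, 0.01% Tween-20.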

[17] = measured here: cell count channel max response
[18] = measured here: lipid channel max response

Row | SMILES | Potency [1] | activity change, negative = inhibition [2] | Potency [3] | activity change, negative = inhibition [4] | activity, negative = inhibition [5] | Potency [6] | Potency [7] | Potency [8] | Potency [9] | Potency [10] | Potency [11] | Potency [12] | outcome [13] | activity change, negative = inhibition [14] | max response [14, 17] [%] | max response [14, 18] [%] | Potency [15] | Potency [16]
1 | Cc1ccccc1-c1nc(-n2ccnc2)c2ccccc2n1 | > 11.4 µM (inactive) | -12.3% (inactive) | 0.316 µM (active) | -10.1% (inactive) | 0.874% (inactive) | > 46 µM (inactive) | > 46 µM (inactive) | inactive | 0.398 µM (active) | inactive | 5.01 µM (active) | inactive | inactive | 5.99% (inactive) | -6.87 | -2.77 |  | 
2 | CN(C)C(=O)c1ccc(-c2nc(N(C)C)c3ccccc3n2)cc1 | > 11.4 µM (inactive) | -11.7% (inactive) | 10 µM (active) | 16.5% (inactive) | 2.64% (inactive) | > 46 µM (inactive) | > 46 µM (inactive) | inactive |  | inactive | inactive |  | inactive | 8.51% (inactive) | 8.15 | 13.9 | inactive | inactive
3 | CS(=O)(=O)Nc1cccc(-c2nc(N3CCOCC3)c3ccccc3n2)c1 | > 11.4 µM (inactive) | -11.2% (inactive) | 5.01 µM (active) | 27.4% (inactive) | -10.3% (inactive) | > 46 µM (inactive) | > 46 µM (inactive) | inactive | 1.58 µM (active) | inactive |  | inactive | inactive | 2.88% (inactive) | -24.3 | -22 |  | inactive
4 | CN(C)Cc1ccccc1-c1nc(N(C)Cc2ccco2)c2ccccc2n1 | > 11.4 µM (inactive) | 9.21% (inactive) | 0.794 µM (active) | -18.4% (inactive) | 3.87% (inactive) | > 46 µM (inactive) | > 46 µM (inactive) | inactive |  | inactive |  | inactive | inactive | 6.11% (inactive) | 17.4 | 24.7 |  | inactive
5 | COc1ccccc1-c1ccc2ncnc(N(C)C)c2c1 | > 11.4 µM (inactive) | -19.5% (inactive) | 1.26 µM (active) | -2.93% (inactive) | -12.7% (inactive) | > 46 µM (inactive) | > 46 µM (inactive) | inactive | 5.01 µM (active) | inactive | 0.501 µM (active) | inactive | inactive | 4.68% (inactive) | -12.6 | -7.7 |  | 
6 | O=C(c1cc(C(F)(F)F)cc(C(F)(F)F)c1)N1CCC2(CC1)CCN(c1ncccn1)CC2 | > 11.4 µM (inactive) | -11.6% (inactive) | inactive | 28.8% (inactive) | -7.73% (inactive) |  | > 46 µM (inactive) | inactive |  |  |  |  |  | 3.41% (inactive) | 13.8 | 23.2 | inactive | 
7 | CC(=O)N1CCC2(CC1)CCN(c1ccncc1)CC2 | > 11.4 µM (inactive) | -3.43% (inactive) | inactive | -17.4% (inactive) | -6.23% (inactive) |  | > 46 µM (inactive) | inactive |  |  |  |  |  | -1.07% (inactive) | -6.73 | -6.95 | inactive | 
8 | Cc1cccc(CNc2nc(-c3cccc(NS(C)(=O)=O)c3)nc3ccccc23)c1 | > 11.4 µM (inactive) | -27.3% (inactive) | 15.8 µM (active) | -6.18% (inactive) | -23% (inactive) | > 46 µM (inactive) | > 46 µM (inactive) |  | 5.01 µM (active) | inactive | 2.51 µM (active) | inactive | inactive | 1.31% (inactive) | -11.9 | -11.1 |  | 
9 | CC(C)NC(=O)N1CCC2(CC1)CCN(C(=O)c1cnccn1)CC2 | > 11.4 µM (inactive) | -0.14% (inactive) | inactive | 7.26% (inactive) | -2.84% (inactive) |  | > 46 µM (inactive) | inactive |  |  |  |  |  | 0.356% (inactive) | 15.3 | 17.7 | inactive | 
10 | Cc1cccc(CNc2cc(-c3ccc(C(=O)N(C)C)cc3)ncn2)c1 | > 11.4 µM (inactive) | -7.22% (inactive) | 15.8 µM (active) | 13.4% (inactive) | -2.64% (inactive) | > 46 µM (inactive) | > 46 µM (inactive) | inactive | 3.16 µM (active) | inactive |  | inactive | inactive | 0.763% (inactive) | 0.996 | 1.9 |  | inactive
11 | Cc1cccc(CNc2ncncc2-c2ccccc2C(F)(F)F)c1 | > 11.4 µM (inactive) | -9.35% (inactive) | 12.6 µM (active) | -6.75% (inactive) | -0.642% (inactive) | > 46 µM (inactive) | > 46 µM (inactive) | inactive | 0.0794 µM (active) | inactive |  | inactive | inactive | 4.45% (inactive) | -2.27 | 3.62 |  | 
12 | CN(Cc1ccco1)c1ccnc(-c2cccc(NS(C)(=O)=O)c2)n1 | > 11.4 µM (inactive) | -9.76% (inactive) | 1.26 µM (active) | -2.37% (inactive) | 2.34% (inactive) | > 46 µM (inactive) | > 46 µM (inactive) | inactive | 6.31 µM (active) | inactive |  | inactive | inactive | 9.05% (inactive) | 18.7 | 26.7 | inactive | inactive
